Source: the supplement of paper PMC6555819

How the values were obtained:
Assay in all cases: PBM binding z-score (relative to random genomic background probes); higher = stronger binding; sequences stand for … in GC…GCGATTGACAGCGTAGAATGAAGG
[1] = test system: RARb homodimer (NR concentration 270 nM)
In short: (§1)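 Regression normalization was applied to scanned fluorescence from custom Agilent 4×180K protein-binding microarrays. Before scanning, arrays were incubated 1 h with ligand-free nuclear receptor dimers, and binding was detected with antibodies against each partner (one per run). Binding z-scores use the random background probes as reference.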

[2] = test system: RARg:RXRa (NR concentration 270 nM, RXRa partner concentration 90 nM)
In short: as §1

[3] = test system: RARg homodimer (NR concentration 270 nM)
In short: as §1

[4] = test system: RXRa DBDmut IVT, anti-RXR (DBD mutation: RXRa K156A/R161A, NR concentration 90 nM)
In short: as §1

[5] = test system: RXRa homodimer (NR concentration 180 nM)
In short: as §1

[6] = test system: THRa:RXRa (NR concentration 90 nM, RXRa partner concentration 90 nM)
In short: as §1

[7] = test system: THRa homodimer (NR concentration 90 nM)
In short: as §1

[8] = test system: VDR homodimer (NR concentration 270 nM)
In short: as §1

| Sequence | PBM binding z-score [1] | PBM binding z-score [2] | PBM binding z-score [3] | PBM binding z-score [4] | PBM binding z-score [5] | PBM binding z-score [6] | PBM binding z-score [7] | PBM binding z-score [8] |
| --- | --- | --- | --- | --- | --- | --- | --- | --- |
| ACTATTAGTTGAGACGAGGGCAACCGATAGGTTG | 1.2 | 0.833 | 0.861 | 0.5 | 0.75 | 2.7 | 0.226 | 0.728 |
| GCTCGGAGGACAAGTTCAGAGCTTTGTCCGTAGA | 1.38 | 0.89 | 1.25 | 1.73 | 0.198 | 1.27 | -0.148 | 1.89 |
| CAAACTAGGTCACGAAAGGACAAAGTCGAATGAC | 4.13 | 5.37 | 6.43 | 1.59 | 4.1 | 4.56 | 1.59 | 1.06 |
| CATCCAAGGTCAATGCTAGGTCAGTGAAAGCATT | 4.85 | 7.59 | 6.9 | 3.53 | 5.4 | 4.39 | 2.95 | 3.16 |
| CGATCTAGGTCAAGGACAGTGAATCTCCGCACGC | 2.75 | 3.6 | 4.45 | 1.55 | 2.2 | 3.07 | 2.46 | 0.43 |
| CGTCAAAGTTCAACTAAAGTAACGTAAAGCACGC | 4.13 | 5.9 | 6.97 | 4.67 | 5.02 | 2.61 | 0.0523 | 3.56 |
| GGAACGAAGGCAAAGTTGATAGCATCTGTCGACG | -0.905 | -0.275 | -0.151 | -0.157 | -0.084 | -0.716 | -1.21 | -1.02 |
| ATATGTCGGTTAAGGGTCATTCAGGTTGGTTCGC | 3.68 | 4.69 | 3.43 | 2.21 | 4.55 | 3.42 | 1.7 | 4.47 |
| TAGGCTAGGTCATTGGGCCAGTATAGTACGCATC | 2.94 | 3.67 | 4.61 | 1.54 | 2.5 | 2.54 | 0.641 | 1.09 |
| CGAACTAGGGCAAGGACAGTGAATCTCCGCACGC | 0.945 | 0.544 | 1.17 | 0.123 | 0.145 | 1.09 | 0.786 | 0.0219 |
| AGAACGAGGGCACGCTGAGTTGAAAGCAGAGTAG | 1.16 | 2.34 | 2.15 | 2 | 1.46 | 2.13 | -0.233 | 0.663 |
| CGAACTAGGTCAAGGACAGAGAATCTCCGCACGC | 2.93 | 3.95 | 4.67 | 1.52 | 2.61 | 2.74 | 1.79 | 0.0808 |
| TCTGCTAGGTCTGTTGGTCAGCTAACGAGCTGCC | -0.195 | -0.258 | -0.599 | 0.00538 | -0.403 | -0.454 | -0.978 | -1.23 |
| CCTAGCAGGCCAGGCTCACTCAAGCATTTCGCTT | -0.944 | -0.644 | -0.705 | 0.0454 | -0.649 | -0.789 | -0.705 | -0.911 |
| CGAACTACGTCATTGACAGGACAGTGAATAGTAA | 0.0564 | 0.288 | 0.139 | 0.0473 | 0.152 | 0.0548 | -0.0847 | -0.012 |
| TGAATGAGGTTAAAGATCAGGGGACGTGGCGTCG | 1.02 | 2.29 | 1.31 | 1.01 | 3.57 | 2.83 | 0.742 | 0.974 |
| GCTTACGGGGCAAAGGTTATAGCATGAATAGAAT | 1.58 | 3.73 | 1.43 | 1.11 | 4.42 | 1.89 | -0.425 | -0.046 |
